According to PubChem BioAssay (NCI):
Several values for one entry are separate records, joined by “and”; a condition that tells them apart may be missing. Identical values can stand only once. This is part of a sample that, as a whole, favours compounds with a hit. Of some 83,000 tested, about 20% had one in any assay.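 Single-dose data. Exposure time 48 hours. Values below 10 considered active.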 Activity calls are given as the source filed them.

Legend:
Test in all cases: NCI-60 one-dose screen, 48 h (100 = growth as untreated, 0 = no growth, -100 = all killed)
Conditions in all cases: 10 µM unless noted
T-47D breast = test system: T-47D breast
BT-549 breast = test system: BT-549 breast
MDA-MB-435 melanoma = test system: MDA-MB-435 melanoma
SW-620 colon = test system: SW-620 colon
MCF7 breast = test system: MCF7 breast
HCT-116 colon = test system: HCT-116 colon
HCC-2998 colon = test system: HCC-2998 colon
KM12 colon = test system: KM12 colon

Measured: growth

COc1ccc(-c2ccccc2)cc1-c1c(Nc2cc(Cl)cc(Cl)c2O)c(=O)c1=O
inactive: BT-549 breast 19.7% | SW-620 colon 17.5% | HCT-116 colon 11.2% | HCC-2998 colon 13.8%
active: T-47D breast -8.93% | MDA-MB-435 melanoma -4.35% | MCF7 breast 5.24% | KM12 colon 7.85%

CCOC(=O)C1=C(C)NC(=O)NC1c1c(Cl)n(-c2ccccc2)c2ccccc12 (stereo unspecified)
inactive: T-47D breast 90.4% | BT-549 breast 70.4% | MDA-MB-435 melanoma 54% | SW-620 colon 83.2% | MCF7 breast 87.9% | HCT-116 colon 69.1% | HCC-2998 colon 91.8% | KM12 colon 92.3%

Cc1ccc(/C=C(\C#N)c2cc3ccccc3[nH]2)cc1
inactive: T-47D breast 36.1% | BT-549 breast 56.9% | SW-620 colon 16.4% | MCF7 breast 22.4% | HCT-116 colon 32.5% | HCC-2998 colon 65.9% | KM12 colon 31.7%
active: MDA-MB-435 melanoma -5.1%

CCCCSc1ccc2nc(-c3ccc(OCCCN=C(N)N)cc3)cn2c1
inactive: T-47D breast 90.7% | BT-549 breast 54.2% | MDA-MB-435 melanoma 47.6% | SW-620 colon 83.5% | MCF7 breast 47% | HCT-116 colon 42.2% | HCC-2998 colon 59.2% | KM12 colon 34.3%

COc1ccc(-c2ccc(-c3ccc(C(=N)N)cn3)s2)cc1Cl
inactive: BT-549 breast 107%
active: T-47D breast -43.4% | MDA-MB-435 melanoma -96.9% | SW-620 colon -87.5% | MCF7 breast -68.9% | HCT-116 colon -62.6% | HCC-2998 colon -80.9% | KM12 colon -45.3%

CCCCCO/N=C\c1c2c(O)c3c(O)c(C)c4c(c3c1O)C(=O)C(C)(O/C=C\C(OC)C(C)C(OC(C)=O)C(C)C(O)C(C)C(O)C(C)/C=C\C=C(\C)C(=O)N2)O4 (stereo unspecified)
inactive: T-47D breast 26.8% | BT-549 breast 33.1% | MDA-MB-435 melanoma 15.8% | SW-620 colon 18.3% | MCF7 breast 17% | KM12 colon 17.3%
active: HCT-116 colon 9.51% | HCC-2998 colon 6.51%

COc1cccc(C2C(C#N)=C(N)Oc3cc(OCCCCCC[P+](c4ccccc4)(c4ccccc4)c4ccccc4)ccc32)c1 (stereo unspecified)
active: T-47D breast -32.9% | BT-549 breast -54.3% | MDA-MB-435 melanoma -77.6% | SW-620 colon -31.7% | MCF7 breast -39.2% | HCT-116 colon -81% | HCC-2998 colon -68.6% | KM12 colon -77%

COc1ccccc1/C=C1\COc2ccc(O)c(O)c2C1=O
active: MDA-MB-435 melanoma 8.84% | SW-620 colon 3.71% | HCT-116 colon 8.37%
inactive: T-47D breast 11.6% | BT-549 breast 24.2% | MCF7 breast 14.8% | HCC-2998 colon 69.7% | KM12 colon 20.8%

CCOC(=O)c1c(-c2ccc(OC)cc2)c(C#N)c2c(C#N)c(N)nn2c1N
active: MDA-MB-435 melanoma -38.2%
inactive: T-47D breast 12% | BT-549 breast 37% | SW-620 colon 26.9% | MCF7 breast 13.2% | HCT-116 colon 16% | HCC-2998 colon 62.9% | KM12 colon 23.6%

CC/C(=C(/c1ccc(Cl)cc1)c1ccc(OCCN2CCOCC2)cc1)c1ccccc1
inactive: T-47D breast 71.7% | BT-549 breast 117% | MDA-MB-435 melanoma 94.8% | SW-620 colon 83.7% | MCF7 breast 86.2% | HCT-116 colon 77.6% | HCC-2998 colon 99.8% | KM12 colon 96.6%

CCCNNC(=O)/C=C/c1ccc(CNCCc2c(C)[nH]c3ccccc23)cc1
inactive: BT-549 breast 62.2% [2.5 µM] | MDA-MB-435 melanoma 14% [2.5 µM] | SW-620 colon 10.7% [2.5 µM] | MCF7 breast 24.2% [2.5 µM] | HCC-2998 colon 13.3% [2.5 µM] | KM12 colon 28.8% [2.5 µM]
active: T-47D breast -7.33% [2.5 µM] | HCT-116 colon 0.525% [2.5 µM]

O=C1N=c2ccccc2=C1c1sc(=S)n(C2CC(=O)N(c3ccc(Cl)cc3)C2=O)c1O (stereo unspecified)
inactive: T-47D breast 97.9% | BT-549 breast 105% | MDA-MB-435 melanoma 102% | SW-620 colon 99.8% | MCF7 breast 91.1% | HCT-116 colon 96.7% | HCC-2998 colon 105% | KM12 colon 100%

Oc1ccccc1C=Nc1ccc(N2CCN(c3ccccc3)CC2)cc1
inactive: T-47D breast 81.7% | BT-549 breast 54.8% | MDA-MB-435 melanoma 96.5% | SW-620 colon 110% | MCF7 breast 84% | HCT-116 colon 87.1% | HCC-2998 colon 90.2% | KM12 colon 103%

COc1ccc2c(c1)CCNC21C(=O)Nc2c(Br)cc(Br)cc21 (stereo unspecified)
inactive: T-47D breast 90.3% | BT-549 breast 103% | MDA-MB-435 melanoma 101% | SW-620 colon 97.4% | MCF7 breast 101% | HCT-116 colon 103% | HCC-2998 colon 105% | KM12 colon 104%

COc1cc(-c2nc3occn3c2-c2ccnc(NCCCNS(=O)(=O)c3ccc(O)cc3)n2)ccc1F
inactive: T-47D breast 84.8% | BT-549 breast 116% | MDA-MB-435 melanoma 47.7% | SW-620 colon 115% | MCF7 breast 92.1% | HCT-116 colon 86.1% | HCC-2998 colon 112% | KM12 colon 99.8%

O=Nc1ccc(NO)c2ccccc12
107% (inactive) and -57.8% (active): MDA-MB-435 melanoma
inactive: T-47D breast 96.9% and 65.8% | BT-549 breast 83.3% and 87.8% | SW-620 colon 86% and 52.3% | MCF7 breast 91.5% and 64.5% | HCT-116 colon 95% and 39.1% | HCC-2998 colon 120% and 108% | KM12 colon 104% and 76.4%

O=C1C=C(Nc2ccccc2)c2ncccc2C1=O
active: T-47D breast -48.3% | BT-549 breast -94.4% | MDA-MB-435 melanoma -95.3% | SW-620 colon -70.6% | MCF7 breast -52.2% | HCT-116 colon -87.9% | HCC-2998 colon -89.1% | KM12 colon -67.3%

Cc1ccc(NC(=O)N/C(N)=N/c2nc(=O)c3ccccc3s2)cc1
inactive: T-47D breast 109% | BT-549 breast 86.4% | MDA-MB-435 melanoma 87.5% | SW-620 colon 92.7% | MCF7 breast 84.9% | HCT-116 colon 94.1% | HCC-2998 colon 102% | KM12 colon 103%

CN(C)c1ccc2nc3ccc(=O)cc-3sc2c1
active: MCF7 breast -1.53% and 1.73% | HCT-116 colon 2.57% and 9.4%
40.7% (inactive) and -65.2% (active): MDA-MB-435 melanoma
inactive: T-47D breast 28% and 38.8% | BT-549 breast 52.5% and 47.1% | SW-620 colon 31.9% and 47.4% | HCC-2998 colon 18.1% and 39.7% | KM12 colon 30.4% and 32.8%

CC[C@]1(O)CC2CN(CCc3c([nH]c4ccccc34)C(C(=O)OC)(c3cc4c(cc3OC)N(C=O)[C@H]3[C@@](O)(C(=O)OC)[C@H](OC(C)=O)[C@]5(CC)[C@@H]6C[C@@H]6CN6CC[C@]43[C@@H]65)C2)C1 (stereo partly specified)
inactive: T-47D breast 72.1% | SW-620 colon 23.1% | MCF7 breast 12.1% | HCC-2998 colon 12.2%
active: BT-549 breast -2.67% | MDA-MB-435 melanoma -53.2% | HCT-116 colon -17.5% | KM12 colon -17.5%

N#CSc1c[nH]c2ccc(/C=C/C(=O)/C=C(/C=C/c3ccc4[nH]cc(SC#N)c4c3)OB(F)F)cc12
inactive: HCC-2998 colon 31.9% | KM12 colon 19.6%
active: T-47D breast -7.65% | BT-549 breast -10.2% | MDA-MB-435 melanoma -77.4% | SW-620 colon 2.13% | MCF7 breast 7.23% | HCT-116 colon -49.5%

Cc1cc(N2CCN(CC(=O)Nc3ccc4c(ccn4Cc4ccccc4)c3)CC2)nc(N2CCCCCC2)n1
inactive: T-47D breast 42.7% | BT-549 breast 65.1% | MDA-MB-435 melanoma 60.7% | SW-620 colon 56.8% | MCF7 breast 20.5% | HCT-116 colon 38.8% | HCC-2998 colon 64.5% | KM12 colon 37.6%

COCCn1cc(-c2nc(-c3cn(CCOC)c4ncccc34)cs2)c2ccccc21
inactive: BT-549 breast 77.7% | MDA-MB-435 melanoma 108% | SW-620 colon 115% | MCF7 breast 10.5% | HCT-116 colon 79.9% | HCC-2998 colon 42.2% | KM12 colon 21.1%
active: T-47D breast -3.64%

N=C(N)c1ccc(-c2ccc(-c3ccc(Cl)c(Cl)c3)s2)cc1
active: SW-620 colon -65.1% | MCF7 breast -62.4% | HCT-116 colon -46.6% | HCC-2998 colon -53.7% | KM12 colon -91.4%
inactive: T-47D breast 62.1% | BT-549 breast 109% | MDA-MB-435 melanoma 14.4%

COc1ccc(/C=C/C(=O)c2cc3c(N)c(C(=O)Nc4ccccc4Cl)sc3nc2C)cc1
active: MDA-MB-435 melanoma -61.6%
inactive: T-47D breast 30.3% | BT-549 breast 59% | SW-620 colon 48.1% | MCF7 breast 17.2% | HCT-116 colon 59% | HCC-2998 colon 51.3% | KM12 colon 51.6%

Cn1cc(-c2csc(-c3c[nH]c4ccc(F)cc34)n2)c2cnccc21
active: T-47D breast -65% | MDA-MB-435 melanoma -90.5% | SW-620 colon -86.7% | MCF7 breast -25.1% | HCT-116 colon -89.9% | HCC-2998 colon -54.9% | KM12 colon -11.8%
inactive: BT-549 breast 76.6%

CC1(C)C(N)=Nc2cc(OCCCCN3Cc4ccccc4C3)c(OCC3CC3)cc21
active: HCC-2998 colon -0.545%
inactive: T-47D breast 37.7% | BT-549 breast 83.7% | MDA-MB-435 melanoma 71.9% | SW-620 colon 92.8% | MCF7 breast 48.5% | HCT-116 colon 47% | KM12 colon 96%
